# Laboratory results: PubChem BioAssay (EPA / NIEHS)
# Records with an inconclusive call do not appear. The source made the active and inactive calls. How the source made its calls: active means hit-call score of the fitted dose curve at least 0.9, where 1 is the maximum; inconclusive means response in the unintended direction; inactive means score below 0.9.
# Columns and labels:
# rat CYP2B1, gene 24300 = test: NVS_ADME_rCYP2B1: NovaScreen (NVS) CYP450-related Enzyme Activity (ADME) Assay for rat CYP2B1 (AID 2283117)
# Procedure, shortened: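 Recombinant rat CYP2B1 with fluorogenic substrate, read at 0.75 h. Primary screen in duplicate at 10 uM; compounds meeting threshold (e.g., 30% inhibition) re-run in concentration-response up to 20 uM. Fitted against acetonitrile control.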
# rat CYP3A1, gene 25642 = test: NVS_ADME_rCYP3A1: NovaScreen (NVS) CYP450-related Enzyme Activity (ADME) Assay for rat CYP3A1 (AID 2283126)
# Procedure, shortened: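 Cell-free recombinant CYP assay with fluorescent substrate, read 0.5 h after dosing. Screened at 10 uM in duplicate, hits at up to 20 uM in concentration-response; loss of signal versus acetonitrile baseline.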
# [1] = molecular target: rat CYP3A2, Cyp3a2 (gene 266682) (UniProt P05183); test: NVS_ADME_rCYP3A2: NovaScreen (NVS) CYP450-related Enzyme Activity (ADME) Assay for rat CYP3A2 (AID 2283128)
# Procedure, shortened: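 Cell-free rat CYP3A2 enzyme assay with fluorescent substrate, read 0.5 h after dosing. Primary duplicate screen at 10 uM; actives run in concentration-response up to 20 uM, relative to acetonitrile baseline.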
# [2] = molecular target: human Beta-secretase (BACE), BACE1 (gene 23621) (UniProt P56817); test: NVS_ENZ_hBACE: NovaScreen (NVS) Enzymatic Assay for human Beta-secretase (BACE) (AID 2283140);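 further: hits are inhibitors that reduce fluorescent substrate signal versus DMSO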
# Procedure, shortened: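 Compounds were first tested in duplicate at 25 uM, then actives in concentration series, against recombinant BACE1 from SF9 cells. Enzyme activity was measured by fluorescence intensity 1 hour after dosing, with DMSO as negative control.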
# [3] = molecular target: human AKT serine/threonine Kinase 1 (AKT1), AKT1 (gene 207) (UniProt P31749); test: NVS_ENZ_hAKT1: NovaScreen (NVS) Enzymatic Assay for human AKT serine/threonine Kinase 1 (AKT1) (AID 2283138)
# Procedure: NVS_ENZ_hAKT1 is a biochemical, single-readout assay that uses extracted gene-proteins in a cell-free assay. Measurements were taken 1 hour after chemical dosing in a 384-well plate.NVS_ENZ_hAKT1 is one of one assay component(s) measured or calculated from the NVS_ENZ_hAKT1 assay. It is designed to make measurements of enzyme activity, a form of enzyme reporter, as detected with fluorescence intensity signals by Fluorescence and electrophoretic mobility shift technology.Data from the assay component NVS_ENZ_hAKT1 was analyzed into 1 assay endpoint. This assay endpoint, NVS_ENZ_hAKT1, was analyzed in the positive analysis fitting direction relative to DMSO as the negative control and baseline of activity. Using a type of enzyme reporter, loss-of-signal activity can be used to understand changes in the enzymatic activity as they relate to the gene AKT1. Furthermore, this assay endpoint can be referred to as a primary readout, because this assay has produced multiple assay endpoints where this one serves a enzymatic activity function. To generalize the intended target to other relatable targets, this assay endpoint is annotated to the kinase intended target family, where the subfamily is serine/threonine kinase.
# (§1) Binding assays used specific radioligands (tritiated, iodinated) with non-radioactive competitive displacement ligands in agonist or antagonist protocols (as indicated) and various reference compounds and inhibitors to titrate specific binding to receptors and transporters. Most enzyme assays (CYPs, kinases, phosphatases, proteases, HDACs) used recombinant protein and specific substrates (fluorescence mostly, some colorimetric and radioactive) and inhibitors, followed by a biochemical separation of substrate and product. All assays for the biochemical HTS were initially run in duplicate at a single concentration (10 uM for CYP450 assays and 25 uM for all others). Assay-chemical combinations meeting a pre-defined threshold (e.g., 30% inhibition and other criteria defined below) were then run in singleton concentration-response format with maximum concentration of 20 uM for CYPs and 50 uM for all others. Each assay was run with positive and negative controls, and concurrent controls on every plate. The follow-up (secondary) screen tested active chemical-pairs in concentration series, as well as a few additional assays not tested in the primary screen, some selected negative inactives, and several cases re-run in the concentration series for confirmatory purposes.
# [4] = molecular target: human Caspase 5 (CASP5), CASP5 (gene 838) (UniProt P51878); test: NVS_ENZ_hCASP5: NovaScreen (NVS) Enzymatic Assay for human Caspase 5 (CASP5) (AID 2283137)
# Procedure, shortened: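 E. coli-derived enzyme, cell-free, 2 h incubation, fluorescence intensity. 25 uM duplicate single-point; hits → concentration series to 50 uM. DMSO baseline, positive/negative controls on every plate.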
# [5] = molecular target: human Caspase 2 (CASP2), CASP2 (gene 835) (UniProt P42575); test: NVS_ENZ_hCASP2: NovaScreen (NVS) Enzymatic Assay for human Caspase 2 (CASP2) (AID 2283135)
# Procedure: NVS_ENZ_hCASP2 is a biochemical, single-readout assay that uses extracted gene-proteins from E. coli in a cell-free assay. Measurements were taken 1 hour after chemical dosing in a 96-well plate.NVS_ENZ_hCASP2 is one of one assay component(s) measured or calculated from the NVS_ENZ_hCASP2 assay. It is designed to make measurements of enzyme activity, a form of enzyme reporter, as detected with fluorescence intensity signals by Fluorescence technology.Data from the assay component NVS_ENZ_hCASP2 was analyzed into 1 assay endpoint. This assay endpoint, NVS_ENZ_hCASP2, was analyzed in the positive analysis fitting direction relative to DMSO as the negative control and baseline of activity. Using a type of enzyme reporter, loss-of-signal activity can be used to understand changes in the enzymatic activity as they relate to the gene CASP2. Furthermore, this assay endpoint can be referred to as a primary readout, because this assay has produced multiple assay endpoints where this one serves a enzymatic activity function. To generalize the intended target to other relatable targets, this assay endpoint is annotated to the protease intended target family, where the subfamily is cysteine protease.
# as §1
# [6] = molecular target: human AMP-activated Protein Kinase, alpha 1 (AMPKa1), PRKAA1 (gene 5562) (UniProt Q13131); test: NVS_ENZ_hAMPKa1: NovaScreen (NVS) Enzymatic Assay for human AMP-activated Protein Kinase, alpha 1 (AMPKa1) (AID 2283130)
# Procedure, shortened: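 Recombinant human AMPKα1 activity was measured cell-free by fluorescent substrate conversion with electrophoretic mobility-shift separation, 1 h after dosing. Duplicate single-point screening was at 25 uM; actives (≥30% inhibition) were retested in concentration-response up to 50 uM.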
# [7] = molecular target: rat CYP1A2, Cyp1a2 (gene 24297) (UniProt P04799); test: NVS_ADME_rCYP1A2: NovaScreen (NVS) CYP450-related Enzyme Activity (ADME) Assay for rat CYP1A2 (AID 2283115)
# Procedure: NVS_ADME_rCYP1A2 is a biochemical, single-readout assay that uses extracted gene-proteins in a cell-free assay. Measurements were taken 1 hour after chemical dosing in a 96-well plate.NVS_ADME_rCYP1A2 is one of one assay component(s) measured or calculated from the NVS_ADME_rCYP1A2 assay. It is designed to make measurements of enzyme activity, a form of enzyme reporter, as detected with fluorescence intensity signals by Fluorescence technology.Data from the assay component NVS_ADME_rCYP1A2 was analyzed into 1 assay endpoint. This assay endpoint, NVS_ADME_rCYP1A2, was analyzed in the positive analysis fitting direction relative to Acetonitrile as the negative control and baseline of activity. Using a type of enzyme reporter, loss-of-signal activity can be used to understand changes in the enzymatic activity as they relate to the gene Cyp1a2. Furthermore, this assay endpoint can be referred to as a primary readout, because this assay has produced multiple assay endpoints where this one serves a enzymatic activity function. To generalize the intended target to other relatable targets, this assay endpoint is annotated to the cyp intended target family, where the subfamily is xenobiotic metabolism. […]
# [8] = molecular target: human Acetylcholinesterase (AChE), ACHE (gene 43) (UniProt P22303); test: NVS_ENZ_hAChE: NovaScreen (NVS) Enzymatic Assay for human Acetylcholinesterase (AChE) (AID 2283129)
# Procedure, shortened: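 Cell-free colorimetric enzyme-activity assay; compounds read 0.33 hour after dosing, loss of signal vs DMSO baseline. Primary screen in duplicate at 25 uM single concentration, with active compounds retested in concentration series.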
# human Caspase 2 (CASP2), CASP2 (gene 835), sequence (P42575 whole entry, looked up): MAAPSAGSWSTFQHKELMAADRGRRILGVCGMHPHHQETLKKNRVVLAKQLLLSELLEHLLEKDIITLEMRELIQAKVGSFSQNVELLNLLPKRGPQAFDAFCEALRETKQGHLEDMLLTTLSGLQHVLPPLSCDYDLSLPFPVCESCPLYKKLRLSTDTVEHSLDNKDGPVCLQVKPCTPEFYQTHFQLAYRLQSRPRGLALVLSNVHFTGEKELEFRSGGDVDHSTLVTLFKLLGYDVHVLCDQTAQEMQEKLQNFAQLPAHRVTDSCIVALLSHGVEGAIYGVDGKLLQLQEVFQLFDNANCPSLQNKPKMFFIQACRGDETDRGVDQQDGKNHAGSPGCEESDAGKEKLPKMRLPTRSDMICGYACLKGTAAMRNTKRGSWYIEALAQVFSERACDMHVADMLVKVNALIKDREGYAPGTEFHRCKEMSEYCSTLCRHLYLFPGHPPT
# human Beta-secretase (BACE), BACE1 (gene 23621), sequence (P56817 whole entry, looked up): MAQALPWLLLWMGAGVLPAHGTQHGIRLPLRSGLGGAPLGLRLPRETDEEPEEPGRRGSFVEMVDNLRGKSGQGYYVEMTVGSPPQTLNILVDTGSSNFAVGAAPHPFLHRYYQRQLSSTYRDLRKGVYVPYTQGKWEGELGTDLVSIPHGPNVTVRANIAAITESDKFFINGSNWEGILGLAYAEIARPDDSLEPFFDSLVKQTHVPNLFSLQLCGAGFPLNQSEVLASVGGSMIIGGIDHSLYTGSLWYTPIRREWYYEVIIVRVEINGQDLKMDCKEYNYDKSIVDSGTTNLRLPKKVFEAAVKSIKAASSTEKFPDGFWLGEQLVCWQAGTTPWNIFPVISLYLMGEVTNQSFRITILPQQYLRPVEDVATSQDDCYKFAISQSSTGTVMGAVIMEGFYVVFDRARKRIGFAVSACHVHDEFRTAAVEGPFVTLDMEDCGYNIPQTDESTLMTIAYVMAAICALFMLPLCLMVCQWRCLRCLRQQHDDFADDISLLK
# human AKT serine/threonine Kinase 1 (AKT1), AKT1 (gene 207), sequence (P31749 whole entry, looked up): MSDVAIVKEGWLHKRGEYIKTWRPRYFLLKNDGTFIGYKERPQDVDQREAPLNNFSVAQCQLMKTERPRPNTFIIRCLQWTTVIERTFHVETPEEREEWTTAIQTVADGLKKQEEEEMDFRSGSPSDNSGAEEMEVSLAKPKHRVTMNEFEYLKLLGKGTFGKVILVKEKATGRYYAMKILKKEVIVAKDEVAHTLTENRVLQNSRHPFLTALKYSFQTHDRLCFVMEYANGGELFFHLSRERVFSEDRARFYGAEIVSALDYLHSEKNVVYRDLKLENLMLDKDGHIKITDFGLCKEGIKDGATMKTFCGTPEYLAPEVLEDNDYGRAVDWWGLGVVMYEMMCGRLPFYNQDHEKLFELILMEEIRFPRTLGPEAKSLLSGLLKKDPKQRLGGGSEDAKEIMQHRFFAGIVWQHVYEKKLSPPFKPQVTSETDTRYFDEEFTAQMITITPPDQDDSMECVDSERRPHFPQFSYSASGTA
# human AMP-activated Protein Kinase, alpha 1 (AMPKa1), PRKAA1 (gene 5562), sequence (Q13131 whole entry, looked up): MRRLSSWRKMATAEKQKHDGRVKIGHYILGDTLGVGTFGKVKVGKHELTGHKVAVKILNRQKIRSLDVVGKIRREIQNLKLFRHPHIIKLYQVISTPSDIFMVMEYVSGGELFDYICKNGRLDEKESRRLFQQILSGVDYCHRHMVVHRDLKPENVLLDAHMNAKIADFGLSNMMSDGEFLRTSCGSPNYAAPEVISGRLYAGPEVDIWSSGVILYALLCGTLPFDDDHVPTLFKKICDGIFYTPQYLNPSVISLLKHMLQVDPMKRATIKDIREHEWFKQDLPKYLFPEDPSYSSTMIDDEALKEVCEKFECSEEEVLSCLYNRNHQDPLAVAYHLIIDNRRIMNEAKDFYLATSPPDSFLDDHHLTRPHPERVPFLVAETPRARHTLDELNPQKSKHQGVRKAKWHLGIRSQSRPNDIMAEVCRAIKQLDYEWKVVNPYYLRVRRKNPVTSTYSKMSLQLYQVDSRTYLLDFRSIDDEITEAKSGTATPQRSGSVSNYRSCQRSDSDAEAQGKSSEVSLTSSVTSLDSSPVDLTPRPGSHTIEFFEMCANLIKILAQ
# rat CYP1A2, Cyp1a2 (gene 24297), sequence (P04799 whole entry, looked up): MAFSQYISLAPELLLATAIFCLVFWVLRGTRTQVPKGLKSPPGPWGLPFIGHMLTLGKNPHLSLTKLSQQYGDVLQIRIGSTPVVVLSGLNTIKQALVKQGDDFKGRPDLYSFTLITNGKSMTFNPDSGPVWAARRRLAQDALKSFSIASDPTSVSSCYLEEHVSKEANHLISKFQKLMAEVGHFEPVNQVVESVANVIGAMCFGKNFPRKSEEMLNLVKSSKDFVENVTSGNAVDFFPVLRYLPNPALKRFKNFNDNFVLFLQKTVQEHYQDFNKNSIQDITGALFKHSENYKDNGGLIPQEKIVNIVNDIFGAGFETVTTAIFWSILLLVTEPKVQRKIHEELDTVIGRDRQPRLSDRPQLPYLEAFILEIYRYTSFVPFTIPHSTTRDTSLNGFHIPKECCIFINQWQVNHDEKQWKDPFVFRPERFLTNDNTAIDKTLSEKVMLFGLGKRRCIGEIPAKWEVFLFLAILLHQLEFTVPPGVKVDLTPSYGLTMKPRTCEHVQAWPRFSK
# human Caspase 5 (CASP5), CASP5 (gene 838), sequence (P51878 whole entry, looked up): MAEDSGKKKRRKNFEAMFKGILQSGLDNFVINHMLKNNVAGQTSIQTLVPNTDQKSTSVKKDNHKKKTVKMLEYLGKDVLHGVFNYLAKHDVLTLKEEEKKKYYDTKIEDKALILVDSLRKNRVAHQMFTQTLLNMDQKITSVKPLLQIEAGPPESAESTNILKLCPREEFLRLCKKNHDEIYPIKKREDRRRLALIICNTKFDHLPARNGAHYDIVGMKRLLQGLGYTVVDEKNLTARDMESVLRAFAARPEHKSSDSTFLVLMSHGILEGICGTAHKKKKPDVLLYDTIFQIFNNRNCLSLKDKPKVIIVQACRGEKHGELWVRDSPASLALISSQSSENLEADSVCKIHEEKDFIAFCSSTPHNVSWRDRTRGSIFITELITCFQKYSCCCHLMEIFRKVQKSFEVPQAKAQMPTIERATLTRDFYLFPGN
# human Acetylcholinesterase (AChE), ACHE (gene 43), sequence (P22303 whole entry, looked up): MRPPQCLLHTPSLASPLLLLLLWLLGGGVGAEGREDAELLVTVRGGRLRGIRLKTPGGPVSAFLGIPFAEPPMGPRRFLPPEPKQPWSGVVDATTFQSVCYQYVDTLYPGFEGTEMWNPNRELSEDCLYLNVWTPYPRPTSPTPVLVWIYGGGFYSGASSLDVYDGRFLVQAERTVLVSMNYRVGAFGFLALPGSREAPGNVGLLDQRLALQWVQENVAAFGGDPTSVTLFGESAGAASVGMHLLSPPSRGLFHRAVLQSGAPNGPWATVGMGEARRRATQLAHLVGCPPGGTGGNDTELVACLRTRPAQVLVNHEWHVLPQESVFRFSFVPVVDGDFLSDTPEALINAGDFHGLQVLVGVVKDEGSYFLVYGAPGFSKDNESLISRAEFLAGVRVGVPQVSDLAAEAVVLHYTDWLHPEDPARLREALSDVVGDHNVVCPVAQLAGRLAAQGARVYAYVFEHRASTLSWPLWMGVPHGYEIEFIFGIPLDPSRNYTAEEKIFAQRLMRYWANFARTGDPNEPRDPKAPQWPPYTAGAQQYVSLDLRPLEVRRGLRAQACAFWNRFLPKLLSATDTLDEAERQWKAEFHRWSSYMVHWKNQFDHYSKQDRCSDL
# rat CYP3A2, Cyp3a2 (gene 266682), sequence (P05183 whole entry, looked up): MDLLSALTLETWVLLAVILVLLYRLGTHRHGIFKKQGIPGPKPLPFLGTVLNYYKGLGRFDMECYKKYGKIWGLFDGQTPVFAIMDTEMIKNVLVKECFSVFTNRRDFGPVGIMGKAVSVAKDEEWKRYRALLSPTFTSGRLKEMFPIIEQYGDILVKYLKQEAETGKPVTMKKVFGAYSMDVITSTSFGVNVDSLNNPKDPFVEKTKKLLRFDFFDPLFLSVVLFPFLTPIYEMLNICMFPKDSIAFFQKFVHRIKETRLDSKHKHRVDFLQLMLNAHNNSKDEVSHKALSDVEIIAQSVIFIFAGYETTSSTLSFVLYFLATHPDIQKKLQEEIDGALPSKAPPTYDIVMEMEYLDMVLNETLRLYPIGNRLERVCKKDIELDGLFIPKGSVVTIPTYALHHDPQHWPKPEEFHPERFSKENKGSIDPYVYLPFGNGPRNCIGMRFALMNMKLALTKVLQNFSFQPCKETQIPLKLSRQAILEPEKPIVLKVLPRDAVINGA
structure (smiles),measurement,setting,value
CO/N=C(/C(=O)OC)c1ccccc1COc1ccccc1C,outcome,"rat CYP2B1, gene 24300",inactive
same,AC50,"rat CYP3A1, gene 25642",6.96 µM (active)
same,AC50,[1],6.28 µM (active)
CCCN(CCC)c1c([N+](=O)[O-])cc(C(C)C)cc1[N+](=O)[O-],outcome,[2],inactive
O=c1ssc(Cl)c1Cl,outcome,"rat CYP2B1, gene 24300",inactive
Cc1cccc(N)c1,outcome,[3],inactive
Cc1ccc2c(c1N)C(=O)c1ccccc1C2=O,AC50,[4],6.72 µM (active)
CC(Cl)(Cl)C(=O)O,outcome,[5],inactive
CCOP(=S)(Oc1ccc([N+](=O)[O-])cc1)c1ccccc1 (configuration not stated),outcome,[3],inactive
O=P1(N(CCCl)CCCl)NCCCO1 (configuration not stated),outcome,[6],inactive
CSC(C)(C)C=NO,outcome,[6],inactive
COCCOCCO,outcome,[5],inactive
O=P(OCC(Br)CBr)(OCC(Br)CBr)OCC(Br)CBr (configuration not stated),outcome,[7],inactive
same,AC50,[2],14.3 µM (active)
c1ccc2c(c1)sc1ccccc12,outcome,[7],inactive
CCOP(=S)(S)OCC,outcome,[4],inactive
CCCCN(CCCC)SN(C)C(=O)Oc1cccc2c1OC(C)(C)C2,AC50,[8],1.31 µM (active)
same,outcome,[5],inactive
CCOP(=S)(OCC)SCSCC,outcome,[5],inactive
same,outcome,[3],inactive
CC(C)(C)OOC(C)(C)C,outcome,[3],inactive
NNC(N)=S,outcome,[2],inactive
